{
  "source": "PubChem BioAssay",
  "key": {"[1]": {"test": "ICB984 medulloblastoma cell growth inhibition, synergistic combos for chromothripsis tumors, cisplatin or BGB combos (AID 1671451; call rule not given here;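 further: cells exposed for 96 hours before readout; 0% = vehicle DMSO and 100% = killing by high DMSO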)", "details": "ICB984 medulloblastoma cells, drug combinations, stronger effect = higher value"}, "[2]": {"test": "HTB85 osteosarcoma cell growth inhibition, synergistic combos for chromothripsis tumors, BGB or cisplatin IC20 combos (AID 1671453; in the data active means inhibition above about 80%;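 further: cells exposed for 96 hours before readout; 0% = vehicle DMSO and 100% = high DMSO killing control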)", "details": "HTB85 osteosarcoma cells, drug combinations, stronger effect = higher value"}, "[3]": {"test": "MDA-MB-436 breast carcinoma cell growth inhibition, synergistic combos for chromothripsis tumors, BGB or cisplatin combos (AID 1671458; call rule not given here;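 further: cells exposed for 96 hours; 0% = vehicle DMSO and 100% = killing by high DMSO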)", "details": "MDA-MB-436 breast carcinoma growth inhibition, drug combinations, stronger effect = higher value"}, "[4]": {"test": "growth inhibition of BT084 medulloblastoma cells, cell-based, ICGC_MB145, cisplatin and BGB IC40 combos (AID 1671461; in the data active means inhibition above about 80%;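 further: cells exposed to drugs for 96 hours; 0% = vehicle DMSO and 100% = high DMSO full killing control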)", "details": "drug combinations, stronger effect = higher value"}, "[5]": {"test": "growth inhibition of RCMB18 medulloblastoma cells, cell-based, cisplatin and BGB IC40 combos (AID 1671462; in the data active means inhibition above about 80%;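 further: cells exposed to compound for four days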)", "details": "stronger effect = higher value"}, "[6]": {"test": "growth inhibition of DIPG glioma cells, dose response, cell-based, SU-DIPG-XVII, MIPE5.0, CellTiter-Glo, qHTS (AID 1347060);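 on AC50: cells exposed to compound for 48 hours before viability readout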", "details": "SU-DIPG-XVII viability, CellTiter-Glo ATP luminescence"}, "[7]": {"test": "growth inhibition of DIPG glioma cells, dose response, cell-based, SU-DIPG-XIII, MIPE4.0, CellTiter-Glo, qHTS (AID 1347061; cut-off not given, nearly all actives have AC50 up to about 37 µM;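 further: cells exposed to compound for 48 hours before readout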)", "details": "SU-DIPG-XIII viability, CellTiter-Glo ATP luminescence"}, "[8]": {"test": "growth inhibition of DIPG glioma cells, dose response, cell-based, SU-DIPG-IV, MIPE4.0, CellTiter-Glo, qHTS (AID 1347063; cut-off not given, nearly all actives have AC50 up to about 30 µM;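 further: compound exposure lasted 48 hours before the viability readout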)", "details": "SU-DIPG-IV viability, CellTiter-Glo ATP luminescence"}, "[9]": {"test": "growth inhibition of DIPG glioma cells, dose response, cell-based, SU-DIPG-XIII, MIPE5.0, CellTiter-Glo, qHTS (AID 1347064; cut-off not given, nearly all actives have AC50 up to about 23 µM;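 on AC50: cells exposed to compound for 48 hours before the viability read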)", "details": "SU-DIPG-XIII viability, CellTiter-Glo ATP luminescence"}, "[10]": {"test": "viability loss in pontine glioma line – cell-based, SU-DIPG-XXV, MIPE5.0, CellTiter-Glo, qHTS, dose response (AID 1347065);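 further: cells exposed to compound for 48 hours before ATP readout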", "details": "CellTiter-Glo ATP luminescence"}, "[11]": {"test": "SU-DIPG-VI glioma cell viability, MIPE4.0 library, CellTiter-Glo luminescence, qHTS (AID 1347066; cut-off not given, nearly all actives have AC50 up to about 30 µM;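 further: cells exposed to compound for 48 hours before readout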)", "details": "CellTiter-Glo ATP luminescence"}, "[12]": {"test": "JHH-DIPG-1 glioma cell viability, MIPE5.0 library, CellTiter-Glo luminescence, qHTS (AID 1347067);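 further: cells exposed to compound for 48 hours before readout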", "details": "JHH-DIPG-1 glioma viability, CellTiter-Glo ATP luminescence"}, "[13]": {"test": "SU-DIPG-XXV glioma cell viability, MIPE5.0 library, qHTS (AID 1347068; cut-off not given, nearly all actives have IC50 up to about 30 µM)"}, "[14]": {"test": "growth inhibition of DIPG glioma cells, dose response, cell-based, JHH-DIPG-1, MIPE4.0, CellTiter-Glo, qHTS (AID 1347062; cut-off not given, nearly all actives have AC50 up to about 27 µM)", "details": "JHH-DIPG-1 viability, CellTiter-Glo ATP luminescence"}, "[15]": {"test": "sensitizers of A549 cells to miR-34 induction, primary screen, imaging, A549 dox-inducible miR-34, nuclei and caspase counts (AID 1347080;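 active means compounds whose cell count with miR-34 switched on is under 0.7 times the count with it off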)", "details": "A549 miR-34 inducible, Hoechst nuclei count, 48 h"}, "[16]": {"test": "survival rescue of mitochondrial mutant cells in low glucose, primary screen, MELAS cybrids, Rieske KO mouse fibroblasts, CellTiter-Glo (AID 1508586;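 active means mean z-score across replicates of 1.96 or higher in either the MELAS or the Rieske mutant cell line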;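 further: z relative to plate mean and SD of compound and empty wells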)"}},
  "note": "Several values for one entry are separate records, joined by “and”; a condition that tells them apart may be missing. Equal entries are not always repeated. Results filed as inconclusive are left out. Activity calls are given as the source filed them. Unless noted, cut-off not given; nearly all actives show AC50 up to about 26 µM.",
  "data": [
    {"smiles": "O=C(c1cc(Cc2n[nH]c(=O)c3ccccc23)ccc1F)N1CCN(C(=O)C2CC2)CC1", "values": [
      {"measurement": "inhibition", "setting": "[1]; BGB IC20 combo, at 0.005 µM", "result": "-15.2% and -6.05%"},
      {"measurement": "inhibition", "setting": "[1]; BGB IC40 combo, at 0.005 µM", "result": "-0.22% and -27.2%"},
      {"measurement": "inhibition", "setting": "[1]; BGB IC40 combo, at 0.05 µM", "result": "-4.94% and -12.9%"},
      {"measurement": "inhibition", "setting": "[1]; at 0.5 µM", "result": "-19.9% (inactive) and -38.5% (inactive)"},
      {"measurement": "inhibition", "setting": "[1]; cisplatin combo, at 0.05 µM", "result": "-4.94% and -17.3%"},
      {"measurement": "inhibition", "setting": "[1]; cisplatin combo, at 0.5 µM", "result": "-29% and -53.3%"},
      {"measurement": "inhibition", "setting": "[1]; cisplatin combo, at 5 µM", "result": "-23.6% and -39.9%"},
      {"measurement": "inhibition", "setting": "[1]; measured here: 5 uM single agent, at 5 µM", "result": "-15.8% and -10.7%"},
      {"measurement": "inhibition", "setting": "[2]; at 0.5 µM", "result": "-1.59% (inactive) and -5.82% (inactive)"},
      {"measurement": "inhibition", "setting": "[2]; measured here: with BGB IC20, at 0.5 µM", "result": "-20% and -25.5%"},
      {"measurement": "inhibition", "setting": "[2]; measured here: with BGB IC20, at 5 µM", "result": "-17% and 2.87%"},
      {"measurement": "inhibition", "setting": "[2]; measured here: with cisplatin IC20, at 0.5 µM", "result": "8.83% and 6.96%"},
      {"measurement": "inhibition", "setting": "[2]; measured here: with cisplatin IC20, at 5 µM", "result": "18.3% and 28.5%"},
      {"measurement": "inhibition", "setting": "[2]; single agent, at 5 µM", "result": "9.91% and 21.3%"},
      {"measurement": "inhibition", "setting": "[3]; at 0.5 µM", "result": "6.46% (inactive) and -12% (inactive)"},
      {"measurement": "inhibition", "setting": "[3]; measured here: BGB combination, at 0.5 µM", "result": "1.64% and -35.6%"},
      {"measurement": "inhibition", "setting": "[3]; measured here: BGB combination, at 5 µM", "result": "-1.2% and -15.8%"},
      {"measurement": "inhibition", "setting": "[3]; measured here: cisplatin combination, at 0.5 µM", "result": "-0.142% and -2.85%"},
      {"measurement": "inhibition", "setting": "[3]; measured here: cisplatin combination, at 5 µM", "result": "30.4% and 14.1%"},
      {"measurement": "inhibition", "setting": "[4]; at 0.5 µM", "result": "-15.3% (inactive) and -32.2% (inactive)"},
      {"measurement": "inhibition", "setting": "[4]; cisplatin combination, at 0.5 µM", "result": "-11.1% and -29.9%"},
      {"measurement": "inhibition", "setting": "[4]; cisplatin combination, at 5 µM", "result": "-16.5% and -11.4%"},
      {"measurement": "inhibition", "setting": "[4]; measured here: BGB IC40 combination 0.05 uM, at 0.05 µM", "result": "-6.85% and 14.5%"},
      {"measurement": "inhibition", "setting": "[4]; single agent, at 5 µM", "result": "-19.8% and -50%"},
      {"measurement": "inhibition", "setting": "[5]; at 0.5 µM", "result": "-14.1% (inactive) and 10.3% (inactive)"},
      {"measurement": "inhibition", "setting": "[5]; cisplatin combo, at 5 µM", "result": "0.788% and 11.5%"},
      {"measurement": "inhibition", "setting": "[5]; measured here: BGB IC40 combination, at 0.05 µM", "result": "-1.19% and -22.9%"},
      {"measurement": "inhibition", "setting": "[5]; measured here: combination with cisplatin, at 0.5 µM", "result": "-43.2% and 20.2%"},
      {"measurement": "inhibition", "setting": "[5]; single agent, at 5 µM", "result": "-22.3% and -45%"}
    ]},
    {"smiles": "C[C@](Cc1c[nH]c2ccccc12)(NC(=O)OC1C2CC3CC(C2)CC1C3)C(=O)NC[C@H](NC(=O)CCC(=O)O)c1ccccc1", "note": "(stereo partly drawn)", "values": [
      {"measurement": "outcome", "setting": "[6]", "result": "inactive"},
      {"measurement": "outcome", "setting": "[7]", "result": "inactive"},
      {"measurement": "outcome", "setting": "[8]", "result": "inactive"},
      {"measurement": "outcome", "setting": "[9]", "result": "inactive"},
      {"measurement": "outcome", "setting": "[10]", "result": "inactive"},
      {"measurement": "outcome", "setting": "[11]", "result": "inactive"},
      {"measurement": "outcome", "setting": "[12]", "result": "inactive"},
      {"measurement": "outcome", "setting": "[13]", "result": "inactive"}
    ]},
    {"smiles": "O=c1c(O)c(-c2cc(O)c(O)c(O)c2)oc2cc(O)cc(O)c12", "values": [
      {"measurement": "outcome", "setting": "[6]", "result": "inactive"},
      {"measurement": "outcome", "setting": "[7]", "result": "inactive"},
      {"measurement": "outcome", "setting": "[14]", "result": "inactive"},
      {"measurement": "outcome", "setting": "[10]", "result": "inactive"},
      {"measurement": "outcome", "setting": "[11]", "result": "inactive"},
      {"measurement": "outcome", "setting": "[12]", "result": "inactive"},
      {"measurement": "fold change", "setting": "[15]; stronger effect = lower value, cell number ratio, induced over uninduced", "result": "1.07 (inactive) and 0.861 (inactive) and 0.936 (inactive)"},
      {"measurement": "fold change", "setting": "[15]; measured here: relative caspase fold change +Dox/-Dox", "result": "0.806 and 1.45 and 0.825"},
      {"measurement": "cell count", "setting": "[15]; measured here: total cells with miR-34 induction, stronger effect = lower value", "result": "8570 and 8710 and 9810"},
      {"measurement": "cell count", "setting": "[15]; measured here: total cells without miR-34 induction", "result": "8020 and 10100 and 10500"},
      {"measurement": "z-score", "setting": "[16]; MELAS cybrid survival, CellTiter-Glo 48 h, stronger effect = higher value", "result": "-0.358 (inactive)"},
      {"measurement": "z-score", "setting": "[16]; Rieske KO mouse fibroblast survival, CellTiter-Glo 72 h", "result": 0.188}
    ]},
    {"smiles": "Cc1cc([C@@H](C)Nc2ccccc2C(=O)O)c2nc(N3CCOCC3)cc(=O)n2c1", "values": [
      {"measurement": "AC50", "setting": "[6]", "result": "16600 nM (active)"},
      {"measurement": "AC50", "setting": "[7]", "result": "42900 nM (active)"},
      {"measurement": "AC50", "setting": "[8]", "result": "12100 nM (active)"},
      {"measurement": "AC50", "setting": "[9]", "result": "14800 nM (active)"},
      {"measurement": "AC50", "setting": "[10]", "result": "14800 nM (active)"},
      {"measurement": "AC50", "setting": "[11]", "result": "38200 nM (active)"}
    ]},
    {"smiles": "Cc1c(CN2CCN(S(C)(=O)=O)CC2)sc2c(N3CCOCC3)nc(-c3cnc(N)nc3)nc12", "values": [
      {"measurement": "AC50", "setting": "[6]", "result": "661 nM (active)"},
      {"measurement": "AC50", "setting": "[7]", "result": "332 nM (active)"},
      {"measurement": "AC50", "setting": "[8]", "result": "23.5 nM (active)"},
      {"measurement": "AC50", "setting": "[9]", "result": "525 nM (active)"},
      {"measurement": "AC50", "setting": "[10]", "result": "166 nM (active)"},
      {"measurement": "AC50", "setting": "[11]", "result": "526 nM (active)"},
      {"measurement": "AC50", "setting": "[12]", "result": "1050 nM (active)"}
    ]},
    {"smiles": "CCn1c(-c2nonc2N)nc2cncc(CNC3CCNCC3)c21", "values": [
      {"measurement": "outcome", "setting": "[6]", "result": "inactive"},
      {"measurement": "outcome", "setting": "[7]", "result": "inactive"},
      {"measurement": "outcome", "setting": "[14]", "result": "inactive"},
      {"measurement": "outcome", "setting": "[11]", "result": "inactive"},
      {"measurement": "outcome", "setting": "[12]", "result": "inactive"},
      {"measurement": "outcome", "setting": "[13]", "result": "inactive"}
    ]}
  ]
}
